From PubChem BioAssay
Most compounds without a hit are left out; they make up all but 12% or so of the library.
AMA1 RON2 block – inhibitors of Plasmodium falciparum AMA1-RON2 interaction; 360,000 compounds, 0.2% hits; AlphaScreen AMA1-biotinylated RON2 peptide binding; Potency, µM (highest dose often 58.2 µM), most hits filed as inhibitors; also: nearly all actives have a fitted effect of over 45% in size
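AMA1 (3D7) with his tag at 25 nM final met compounds first, then biotinylated RON2 peptide at 25 nM; detection used donor plus acceptor beads, 10 µg/mL apiece, read by AlphaScreen after 30 min at room temperature.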
Pf growth 48h – inhibits P. falciparum growth in the first generation, 48 h; P. falciparum luciferase growth in erythrocytes, 48 h; Potency, µM (series often up to 28.7 µM), most hits filed as inhibitors; 310,000 compounds, 5.9% hits
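Read-out is firefly luciferase luminescence from an integrated reporter in P. falciparum, so falling signal marks reduced parasite growth. Infected erythrocytes were at 2% hematocrit and 0.1% parasitemia (final) in Albumax-supplemented RPMI 1640.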
HCV inh – blocks hepatitis C virus. Potency, µM (top dose mostly 41.8 µM), hits mostly inhibitors. AID 651820. 340,000 compounds, 3.4% hits. Huh7.5.1 HCVcc-Cre infection, luciferase reporter, 44 h
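After 44 h co-culture of compound, cells and HCVcc-Cre (~0.5 moi), substrate is added for 15 min at room temperature and luciferase measured over 15 sec. Cells were seeded at 1,000/well and pre-cultured 4 h.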
NS1 function inh – blocks influenza NS1 protein function; Potency, µM (doses to about 46.1 µM); 270,000 compounds, 0.4% hits; calls by dose curve; also: actives are rising curves; nearly all actives have a fitted effect of over 50% in size
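Compounds were scored for reversing the slow growth caused by influenza A NS1 in S. cerevisiae, measured by optical density at 600 nm. Assay medium contained 2% galactose at pH 6.0; NS1-free yeast of the same strain were the positive control.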
Pf growth 96h – P. falciparum growth inhibition at 96 hours. AID 504834. Potency, µM (doses to about 28.7 µM), hits mostly inhibitors. 320,000 compounds, 6.9% hits. P. falciparum luciferase reporter growth, 96 h
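Erythrocytes infected with luciferase-expressing P. falciparum were dispensed at 2% hematocrit and 0.05% parasitemia (final), then incubated with compounds 96 hours at 37 C in 5% CO2. Luminescence after detection reagent addition reported growth.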
SARS PLpro yeast – blocks SARS-CoV papain-like protease in a yeast assay. S. cerevisiae expressing SARS-CoV PLpro, growth rescue. Potency, µM (titrated, usually from 32.9 µM), usual class: activators. 330,000 compounds, 0.19% hits; calls by dose curve; also: nearly all actives have a fitted effect of over 55% in size
Flu NS1 inh – influenza NS1 function inhibition validation; shares compounds with NS1 function inh; influenza NS1 function cell assay, 15-point titration; activity change, negative = inhibition, % at 32.9 µM; 1,400 tested, under 10 active; calls by dose curve
Flu PR8 replic – influenza virus titer reduction, NS1 project; shares compounds with NS1 function inh; MDCK infected influenza A/PR/8/34, virus titer TCID50; stronger effect = lower value; virus titer (log TCID50), log10 TCID50 at 5 µM; 95 compounds, 30% hits; AID 504647; call rule not given here
A number is an active result; [ ] = another dose, or the depositor's remark. Unless noted, calls follow the shape of the dose curve; as a rule, active = well fitted curve in the direction sought with a large enough effect; inconclusive = small, poorly fitted or top-dose-only effect, or another doubt; inactive = no such curve, though single readings can be large; an effect the other way counts as inactive or inconclusive.

Screening CCC(CC)C(=O)Oc1c(C(=O)N(C)C)cccc1-c1ccccc1 returned AMA1 RON2 block inactive and HCV inh inactive.
Screening COc1ccc(C2/C=C\CN(S(=O)(=O)c3ccc4ccccc4c3)CC(=O)N2Cc2ccc(F)cc2)cc1 (stereo unspecified) returned AMA1 RON2 block inactive, Pf growth 48h 13.1µM, HCV inh inconclusive, NS1 function inh 2.82µM, Pf growth 96h inconclusive, SARS PLpro yeast inactive, Flu NS1 inh inactive and Flu PR8 replic inactive.
CCC(C)NC(=O)c1c(N)n(/N=C/c2ccccn2)c2nc3ccccc3nc12 (stereo unspecified) was read as AMA1 RON2 block inactive, Pf growth 48h inactive, HCV inh inconclusive, NS1 function inh 11µM, Pf growth 96h inactive, SARS PLpro yeast inactive and Flu NS1 inh inconclusive.
CC(C)C[C@H](NC(=O)c1[nH]cnc1C(=O)N[C@@H](C)C(=O)OCc1ccccc1)C(=O)OC(C)(C)C was read as AMA1 RON2 block inactive, Pf growth 48h inconclusive, HCV inh inactive, NS1 function inh 12.6µM, Pf growth 96h inactive, SARS PLpro yeast inactive and Flu NS1 inh inactive.
For CN(C)c1ccc(NC(=O)Cn2cc3c(n2)CCCC3)cc1 the results were AMA1 RON2 block inconclusive, Pf growth 48h inconclusive, HCV inh inactive, NS1 function inh 10µM, Pf growth 96h inconclusive, SARS PLpro yeast inactive and Flu NS1 inh inactive.
`CC1CCCN(CCCOc2ccccc2-c2ccccc2)C1` (stereo unspecified) gave AMA1 RON2 block inactive, Pf growth 48h inactive, HCV inh inconclusive, NS1 function inh inactive, Pf growth 96h inactive and SARS PLpro yeast inactive.
Screening COc1cc(NC(=S)N2CCC(C(O)(c3ccccc3)c3ccccc3)CC2)cc(OC)c1 returned AMA1 RON2 block inactive, Pf growth 48h inactive, HCV inh inconclusive, NS1 function inh 4.47µM, Pf growth 96h 2.08µM, SARS PLpro yeast inactive and Flu NS1 inh inactive.
Screening CC(C)OCCCNC(=O)c1c(N)n(/N=C/c2ccccn2)c2nc3ccccc3nc12 returned AMA1 RON2 block inactive, Pf growth 48h inactive, HCV inh inactive, NS1 function inh 8.9µM, Pf growth 96h inactive, SARS PLpro yeast inactive and Flu NS1 inh inactive.
`NC(=O)CC(NC(=O)Cc1ccc(Br)cc1)c1ccc(NCCN2CCCC2)c([N+](=O)[O-])c1` (stereo unspecified) gave AMA1 RON2 block inactive, Pf growth 48h inactive, HCV inh inactive, NS1 function inh inactive, Pf growth 96h inconclusive and SARS PLpro yeast inactive.
O=C(c1ccccc1)[C@H]1[C@H](c2ccccc2)[C@@]2(N=C(c3ccccc3)OC2=O)C2c3ccccc3C=NN21 (stereo partly specified) was read as Pf growth 48h inactive, NS1 function inh 2.51µM, Pf growth 96h inconclusive, SARS PLpro yeast inactive and Flu NS1 inh inactive.
`C[C@@H](CSC(=N)N)C(N)=O` gave NS1 function inh inactive.
For CCOC(=O)N1CCN(S(=O)(=O)N2CCCC(C(=O)NCCCN3CC(C)CC(C)C3)C2)CC1 (stereo unspecified) the results were AMA1 RON2 block inactive, Pf growth 48h inactive, HCV inh inactive, NS1 function inh inconclusive, Pf growth 96h inactive, SARS PLpro yeast inactive, Flu NS1 inh inactive and Flu PR8 replic 6.
For O=C(Nc1ccc(C(=O)O)cc1)/C(=C\C=C\c1ccccc1)NC(=O)c1ccccc1Br the results were AMA1 RON2 block inactive, Pf growth 48h inactive, HCV inh inactive, NS1 function inh inactive, Pf growth 96h inactive and SARS PLpro yeast inactive.
Screening COc1ccc([C@]23Cc4cc(C#N)ccc4C(O2)c2c(cc(-c4ccccc4)oc2=O)O3)cc1 returned Pf growth 48h inconclusive, NS1 function inh inactive, Pf growth 96h inactive[5.75 µM] and SARS PLpro yeast inactive[6.58 µM].
